The structures appear in SMILES notation. Unmarked numbers belong to inactive results. Results filed as inconclusive are left out. Activity calls are given as the source filed them. Unless noted, calls follow the shape of the dose curve; as a rule, active = well fitted curve in the direction sought with a large enough effect in the repeat runs; inconclusive = weak or mixed curves; inactive = no such curve, though single readings can be large; an effect the other way counts as inactive or inconclusive.

The nature of assay [1]: qHTS assay to identify small molecule antagonists of the estrogen related receptor (ERR) signaling pathway from Tox21 library - cell viability counter screen (AID 1224834). Also: nearly all actives have a fitted effect of over 30% in size. Summed up: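 CellTiter-Fluor fluorescence, read after 30 min at 37 C, measures viability of ERR cells. Cells plated at 2,000/well and incubated 6 h before pin-tool compound addition, then exposed 17.5 hours at 37 C.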
In general terms: qHTS replaces the single test concentration by a dilution series.

The target in assay [2] is Luciferin 4-monooxygenase (Photinus pyralis) (UniProt P08659). Kind of assay: qHTS assay to identify small molecule inhibitors of firefly luciferase (AID 1224835). Also: series mostly up to about 120 µM; nearly all actives have a fitted effect of over 25% in size. The method, boiled down:
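Biochemical qHTS: compounds run as interplate titrations against purified firefly enzyme, with D-luciferin and ATP each at its KM concentration. Light output recorded by CCD imaging.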

The nature of assay [3]: qHTS assay to identify small molecule agonists of the constitutive androstane receptor (CAR) signaling pathway - cell viability counter screen (AID 1224836). Also: series mostly up to about 92 µM; nearly all actives have a fitted effect of over 45% in size. The method, boiled down: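 Multiplexed viability check: HepG2-CYP2B6-hCAR cells, 15-point compound dosing, 0.75 uM PK11195 final, 23 h at 37 C, CellTiter-Fluor fluorescence.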
A short description of assay [4]: qHTS assay to identify small molecule antagonists of the constitutive androstane receptor (CAR) signaling pathway - cell viability counter screen (AID 1224837). Also: series mostly up to about 92 µM; nearly all actives have a fitted effect of over 45% in size. The method, boiled down: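 Cytotoxicity counter-screen: CellTiter-Fluor fluorescence after 23 h compound exposure (15-point qHTS) in double-stable HepG2-CYP2B6-hCAR cells, with 50 nM CITCO added.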
The target of assay [5] is Nuclear receptor subfamily 1 group I member 3 (Homo sapiens) (UniProt Q14994). Kind of assay: qHTS assay to identify small molecule antagonists of the constitutive androstane receptor (CAR) signaling pathway (AID 1224838).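 Also: HepG2 cells stably expressing hCAR with CYP2B6 luciferase reporter stimulated by CITCO; nearly all actives have a fitted effect of over 40% in size.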 Summed up:
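Antagonism measured as luciferase signal (ONE-Glo, 30 min, room temperature) in CAR-stimulated cells: HepG2-CYP2B6-hCAR double-stable line exposed 24 hr at 37 C to compound in a 15-point series plus 50 nM CITCO.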

For assay [6] the target is unchanged. Kind of assay: qHTS assay to identify small molecule agonists of the constitutive androstane receptor (CAR) signaling pathway (AID 1224839). Also: nearly all actives have a fitted effect of over 15% in size. Also: potency is read from the fitted curve at half-maximal effect.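 As to activation: HepG2 cells stably carrying human CAR and a CYP2B6 luciferase reporter; series mostly up to about 92 µM.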 Summed up: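 Using human hepatoma HepG2 cells engineered with hCAR and a CYP2B6-2.2kb reporter, 15-concentration compound series were incubated 24 h alongside PK11195 at 0.75 uM final, with luminescence quantified afterwards.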

The nature of assay [7]: qHTS assay to identify small molecule antagonists of the estrogen related receptor signaling pathway with the pleiotropic PPARgamma coactivator (PGC) from Tox21 10K library - cell viability counter screen (AID 1224840; active = well fitted cell-killing curve with a large enough effect in the repeat runs, not every such curve was filed as active; also: nearly all actives have a fitted effect of over 40% in size). Summed up:
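Counter-screen for cytotoxicity: after 17.5 h compound exposure at 37 C, CellTiter-Fluor reagent added to PGC/ERR cells for 30 min and fluorescence read. Cells were seeded at 2,000 per well 6 h before dosing.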

Assay [8] has as its target Thyrotropin receptor (Homo sapiens) (UniProt P16473). The experiment in a line: qHTS assay to identify small molecule agonists of the thyroid stimulating hormone receptor (TSHR) signaling pathway (AID 1224843; calls by dose curve; also: nearly all actives have a fitted effect of over 45% in size). Summed up:
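HEK293/TSHR, 800 cells/well; cpd 30 min RT; add cAMP-d2 + anti-cAMP-cryptate, 1 h RT; fluorescence read on plate reader. 15-pt titration, n=3.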

Assay [9] in a line: qHTS assay to identify small molecule agonists of H2AX (AID 1224845; active = well fitted activation curve with a large enough effect in the signal ratio in the repeat runs, not every such curve was filed as active; the % refers to the signal ratio). Summed up: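 Wild-type CHO-K1 cells, plated overnight, exposed 3hr at 37C to 15 concentrations (0.76% DMSO final). Lysed, then HTRF anti-pH2AX (S139) cryptate and anti-H2AX-d2 antibodies, 24 hr room temperature; 665/620 nm emission read.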
Assay [10] in a line: qHTS assay to identify small molecule agonists of H2AX - cell viability counter screen (AID 1224847; calls by dose curve; also: top concentration of the series differs between compounds; nearly all actives have a fitted effect of over 30% in size). The method, boiled down: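 After overnight plating of 1000 CHO-K1 cells per well, a 15-concentration compound series was applied for 3 hr at 37C. Luminescence from CellTiter-Glo, read following 30 min at room temperature, reflected cell viability.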
A short description of assay [11]: qHTS RealTime-Glo MT Cell Viability Assay in HepG2 cells - 24 hour (AID 1224867). Also: nearly all actives have a fitted effect of over 50% in size. The method, boiled down:
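Luminescence read-out: viable HepG2 cells reduce a prosubstrate to a NanoLuc substrate, giving a signal proportional to live cell number. Reads taken at 0, 8, 16, 24, 32 and 40 h of compound exposure at 37 C.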

The nature of assay [12]: qHTS RealTime-Glo MT Cell Viability Assay in HEK293 cells - 32 hour (AID 1224868). Also: nearly all actives have a fitted effect of over 50% in size. Also: potency is read from the fitted curve at half-maximal effect. As to activity change, negative = cytotoxic: top concentration of the series differs between compounds. Summed up:
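Nonlytic real-time viability readout: viable cells convert prosubstrate to NanoLuc substrate, giving luminescence proportional to live cell number. HEK293, 600 cells/well, compound added after 5 h, continuous culture at 37 C.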

Assay [13] is described as follows: qHTS assay to identify small molecule antagonists of the estrogen related receptor signaling pathway with the pleiotropic PPARgamma coactivator (PGC) from Tox21 10K library (AID 1224841; call rule not given here; also: series mostly up to about 92 µM; actives are mostly falling curves and most rising ones were filed inactive; nearly all actives have a fitted effect of over 50% in size). Summed up: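 Luminescence (One-Glo, 30 min at room temperature) after 18 h compound treatment at 37 C of PGC/ERR reporter cells plated at 2,000 cells/well and settled 6 h beforehand.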

Assay [14] is described as follows: qHTS assay to identify small molecule agonists of the hypoxia (HIF-1) signaling pathway - cell viability counter screen (AID 1224844; calls by dose curve; also: nearly all actives have a fitted effect of over 50% in size). Summed up:
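Cytotoxicity measured by CellTiter-Glo ATP luminescence in the wells also read for beta-lactamase signal. Cells were HRE-bla ME-180 (2,000/well, 0.5% dialyzed FBS), exposed to compounds for 17 h at 37C.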

Assay [15] is described as follows: qHTS assay to identify small molecule antagonists of the estrogen related receptor (ERR) signaling pathway from Tox21 library (AID 1224848). Also: nearly all actives have a fitted effect of over 50% in size. Also: potency is read from the fitted curve at half-maximal effect. Summed up: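 Compounds dissolved in DMSO are pin-transferred onto ERR reporter cells (2,000 per well) that have settled for 6 h at 37 C. Plates then incubate 18 h at 37 C before ONE-Glo luciferase reagent and a luminescence read 30 min later.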

A short description of assay [16]: A CellTox Green Cytotoxicity Assay to monitor cytotoxicity in HEK293 cells - 0 hour (AID 1224869). Also: nearly all actives have a fitted effect of over 50% in size. The method, boiled down: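 Fluorescence from a DNA-binding dye excluded by viable cells was measured repeatedly in the same HEK293 wells (600 cells/well) during continuous compound exposure at 37 C. Each assay gives one read point: 0, 8, 16, 24, 32 or 40 h.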
A short description of assay [17]: qHTS assay to identify small molecule agonists of the hypoxia (HIF-1) signaling pathway (AID 1224846; active = well fitted activation curve with a large enough effect in the signal ratio in the repeat runs, not every such curve was filed as active; the % refers to the signal ratio). Summed up: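 Compounds added to ME-180 cells carrying hypoxia-response-element beta-lactamase reporter (0.5% dialyzed FBS, 5 h preplating), 17 h at 37C; agonist activity detected by CCF4-AM B/G FRET read-out.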
% is scaled to controls: 0 for no effect and ±100 for the full control effect.

Sequence of Thyrotropin receptor (Homo sapiens) (P16473 whole entry, looked up): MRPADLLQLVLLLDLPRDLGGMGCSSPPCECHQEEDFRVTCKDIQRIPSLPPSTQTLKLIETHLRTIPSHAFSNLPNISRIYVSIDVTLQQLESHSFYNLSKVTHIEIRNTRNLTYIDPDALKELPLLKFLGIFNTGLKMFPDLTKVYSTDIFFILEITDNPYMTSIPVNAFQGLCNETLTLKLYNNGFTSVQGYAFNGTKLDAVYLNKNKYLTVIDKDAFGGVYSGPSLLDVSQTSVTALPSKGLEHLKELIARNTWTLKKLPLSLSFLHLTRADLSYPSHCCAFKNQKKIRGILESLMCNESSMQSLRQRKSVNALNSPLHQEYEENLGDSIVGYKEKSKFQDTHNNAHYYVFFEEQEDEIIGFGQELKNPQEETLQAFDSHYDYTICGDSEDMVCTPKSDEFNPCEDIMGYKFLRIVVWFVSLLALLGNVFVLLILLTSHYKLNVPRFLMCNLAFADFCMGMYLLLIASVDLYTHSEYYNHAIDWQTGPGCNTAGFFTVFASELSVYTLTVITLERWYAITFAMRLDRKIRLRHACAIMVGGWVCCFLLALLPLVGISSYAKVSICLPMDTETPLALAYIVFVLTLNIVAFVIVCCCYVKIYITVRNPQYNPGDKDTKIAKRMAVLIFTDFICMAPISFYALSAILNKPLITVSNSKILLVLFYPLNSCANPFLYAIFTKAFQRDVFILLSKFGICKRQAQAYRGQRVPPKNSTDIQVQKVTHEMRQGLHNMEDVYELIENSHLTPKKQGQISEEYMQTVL
Sequence of Nuclear receptor subfamily 1 group I member 3 (Homo sapiens) (Q14994 whole entry, looked up): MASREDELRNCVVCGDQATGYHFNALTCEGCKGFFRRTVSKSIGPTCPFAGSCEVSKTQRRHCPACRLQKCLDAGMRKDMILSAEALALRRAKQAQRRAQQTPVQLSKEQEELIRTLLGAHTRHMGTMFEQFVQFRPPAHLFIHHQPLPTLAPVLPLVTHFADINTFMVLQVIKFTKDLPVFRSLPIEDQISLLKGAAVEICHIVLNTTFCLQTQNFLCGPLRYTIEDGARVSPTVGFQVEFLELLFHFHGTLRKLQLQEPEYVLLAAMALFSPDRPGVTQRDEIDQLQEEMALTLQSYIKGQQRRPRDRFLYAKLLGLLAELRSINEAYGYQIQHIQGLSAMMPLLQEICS
Sequence of Luciferin 4-monooxygenase (Photinus pyralis) (P08659 whole entry, looked up): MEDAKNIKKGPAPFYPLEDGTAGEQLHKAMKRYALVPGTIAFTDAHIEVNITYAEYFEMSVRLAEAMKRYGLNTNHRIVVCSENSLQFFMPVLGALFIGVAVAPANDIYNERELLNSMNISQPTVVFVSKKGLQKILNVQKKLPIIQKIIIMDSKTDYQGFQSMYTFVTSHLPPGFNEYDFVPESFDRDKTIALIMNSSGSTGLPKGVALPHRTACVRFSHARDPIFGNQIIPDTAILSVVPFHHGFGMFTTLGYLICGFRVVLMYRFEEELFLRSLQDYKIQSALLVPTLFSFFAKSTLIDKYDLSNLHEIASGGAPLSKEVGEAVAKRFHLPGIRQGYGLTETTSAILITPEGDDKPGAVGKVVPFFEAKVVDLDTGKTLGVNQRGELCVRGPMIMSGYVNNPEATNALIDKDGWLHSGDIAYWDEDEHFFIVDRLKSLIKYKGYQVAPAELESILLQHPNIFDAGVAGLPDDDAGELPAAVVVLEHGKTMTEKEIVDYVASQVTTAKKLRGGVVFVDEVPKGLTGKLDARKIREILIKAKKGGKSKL

For `CCOC(=O)c1ccccc1C`, the Potency entry in [1], in assay [2], in assay [3], in [4], in assay [5] and in assay [6] was “inactive” each time. Further, the Potency result in [7], in assay [8], in assay [9], in assay [10], in [11] and in [12] was “inactive” in each case.

For `CSc1ccc(Oc2ccc(S(N)(=O)=O)cc2CN(C)C)cc1C`, the Potency entry in [1], in assay [2], in assay [3], in assay [4], in [5] and in assay [6] was “inactive” each time. Moreover, the Potency entry in [7], in assay [13], in assay [14], in [9] and in assay [16] was “inactive” throughout. For the same molecule, the Potency in assay [15] was 5.45 µM (active); in assay [12] it was 43.6 µM (active).

For the molecule `CCCCCCCC/C=C\CCCCCCCC(=O)OC`, the Potency result in [1], in assay [2], in assay [3], in assay [4], in [5] and in [6] was “inactive” in each case. Besides, the Potency entry in [7], in assay [8], in assay [14], in assay [9], in assay [10] and in [11] was “inactive” each time. In addition, the Potency result in [12] and in [16] was “inactive” each time.

Turning to `Cc1ccc(/C=N/n2c(-c3ccccc3)csc2=S)cc1`, the Potency entry in assay [1], in assay [2], in assay [3], in [4], in [5] and in assay [7] was “inactive” each time. For the same molecule, the Potency result in assay [13], in assay [8], in assay [9], in [15], in assay [11] and in [12] was “inactive” each time. Moreover, the Potency result in assay [16] was “inactive”. Besides, the Potency in assay [6] was 29.8 µM (active). For the same molecule, the call in assay [17] was inactive.

Regarding `C=CCOC(=O)/C=C\C(=O)OCC=C`, the Potency result in assay [1], in assay [2], in assay [3], in assay [4], in assay [5] and in assay [6] was “inactive” throughout. In addition, the Potency entry in assay [7], in [8], in assay [14], in assay [9], in assay [10] and in [11] was “inactive” in each case. Also, in assay [16], the Potency entry was “inactive”. The result in [17] was inactive.

Turning to `CN1CCCN=C1/C=C/c1cccs1`, the Potency result in assay [1], in assay [2], in assay [3], in assay [4], in assay [5] and in assay [6] was “inactive” each time. For the same molecule, the Potency result in assay [7], in assay [8], in assay [14], in assay [9], in assay [10] and in assay [11] was “inactive” in each case. In addition, the Potency entry in [12] and in assay [16] was “inactive” each time.

In the case of `CC(=O)N(c1onc(C)c1C)S(=O)(=O)c1ccc(N)cc1`, the Potency entry in assay [1], in assay [2], in assay [3], in [4], in assay [5] and in assay [6] was “inactive” in each case. Also, the Potency entry in assay [7], in [8], in assay [14], in [9], in assay [10] and in assay [11] was “inactive” each time. The Potency result in [12] is “inactive”. The outcome in assay [17] was inactive.

Take `CC1CN(c2cc3c(cc2F)c(=O)c(C(=O)O)cn3-c2ccc(F)cc2F)CCN1` (stereo unspecified): the values for the viability change, negative = cytotoxic in assay [1], in assay [3] and in [7] were 4.3% [at 8.39 µM], -1.43% [at 8.39 µM] and 0.948% [at 8.39 µM], respectively. Further, the activity change, negative = inhibition in [2] is 1.15% [at 10.5 µM]. The activity change, negative = cytotoxicity in [4] is 6.26% [at 8.39 µM]; in assay [14], 5.19% [at 6.97 µM]; in assay [10] it was 1.23% [at 14 µM]; in assay [11] it was 4.21% [at 6.97 µM]. In [5], the activity, negative = inhibition is 9.29% [at 8.39 µM]. The activation in [6] is -1.5% [at 8.39 µM]; in assay [8], -2.32% [at 8.39 µM]; in [17], 0.362% [at 7.01 µM]. Further, the activation (H2AX phosphorylation) in [9] was -0.572% [at 14 µM]. In addition, the activity change, negative = cytotoxic in assay [12] is 5.72% [at 6.97 µM]. Moreover, the cytotoxicity in assay [16] is -3.88% [at 6.97 µM].

For the origin of these results see PubChem BioAssay (Tox21).
